Measurements from PubChem BioAssay (NCI).
Compounds without any hit were thinned out: in the full panel of roughly 83,000, 20% have a hit.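 For each line, cells grew in 96-well plates with the test compound present at a single concentration for 48 hours.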 Activity calls are given as the source filed them. Rule for the calls: active = growth percent below 10; inactive = the rest.

Columns and labels:
Experiment in all cases: NCI-60 one-dose screen, 48 h (100 = growth as untreated, 0 = no growth, -100 = all killed)
Details in all cases: 10 µM unless noted
[1] = test system: HCT-15 colon
[2] = test system: HT29 colon
[3] = test system: SNB-75 CNS
[4] = test system: SNB-19 CNS
[5] = test system: U251 CNS
[6] = test system: PC-3 prostate
[7] = test system: SK-MEL-5 melanoma
[8] = test system: UACC-62 melanoma
[9] = test system: LOX IMVI melanoma
[10] = test system: SK-MEL-28 melanoma

Measured: growth

COc1cccc(C2=NN(C(C)=O)C(c3cc(OC)c(OC)c(OC)c3)C2)c1 (stereo not given)
inactive: [1] 31.6% | [4] 26.9% | [5] 31.1% | [6] 16.9% | [7] 15.7% | [8] 51.7% | [9] 48.6% | [10] 40.9%
active: [2] 8.66% | [3] -30.1%

CC(C)N(Cc1ccccc1)c1c(S)ssc1=S
inactive: [1] 10.4% | [4] 20.9% | [8] 34.1% | [9] 10.1% | [10] 21.8%
active: [2] 3.11% | [3] -2.3% | [5] 5.51% | [6] 1.17% | [7] -75.9%

COc1cc(C2CC(C3C(=O)N(C)C(=O)N(C)C3=O)=NN2c2cc(Cl)cc(Cl)c2)cc(OC)c1OC (stereo not given)
inactive: [1] 98.2% | [2] 91.6% | [3] 100% | [4] 91.7% | [5] 92.5% | [6] 74.3% | [7] 91.3% | [8] 75.6% | [9] 99% | [10] 101%

CC1c2ccccc2-c2ccccc2N1C (stereo not given)
inactive: [1] 102% | [2] 102% | [3] 105% | [4] 97.3% | [5] 99.2% | [6] 83.9% | [7] 107% | [8] 86.6% | [9] 94.6% | [10] 119%

CN1CCN(c2nc3scc(-c4ccccc4)c3c(=O)[nH]2)CC1
inactive: [1] 104% | [2] 96.7% | [3] 88.4% | [4] 96.5% | [5] 99.4% | [6] 92.9% | [7] 96.7% | [8] 94.2% | [9] 95.9% | [10] 104%

C[N+]1(C)C2CC[C@@H]1CC(OC(=O)C(O)c1ccccc1)C2 (stereo not given in full)
inactive: [1] 105% | [2] 103% | [3] 99% | [4] 110% | [5] 98.5% | [6] 99.5% | [7] 102% | [8] 102% | [9] 102% | [10] 113%

COc1ccc(CNC(=O)c2c(C)n([O-])c3ccc(OC)cc3[n+]2=O)cc1
inactive: [1] 103% | [2] 93.2% | [3] 99.1% | [4] 97.8% | [5] 96.3% | [6] 80.5% | [7] 95% | [8] 94.9% | [9] 101% | [10] 108%

CC(=O)Nc1cc2c3c(cccc3c1)-c1ccccc1-2
inactive: [1] 79.4% | [2] 108% | [3] 60.1% | [4] 91.2% | [5] 75.3% | [6] 57.9% | [7] 102% | [8] 89% | [9] 75.9% | [10] 103%

O=C(CSc1ncc(-c2ccccc2)n1-c1ccccc1)Nc1ccc(-c2nc3ccccc3s2)cc1
inactive: [1] 69% | [2] 38.1% | [3] 103% | [4] 90.4% | [5] 24.7% | [6] 80% | [7] 75.7% | [8] 87.3% | [9] 63.5% | [10] 80%

Cc1ccc2nc3c(n2c1)C(=O)C(=O)c1ccccc1-3
active: [1] -70.1% | [2] -39.1% | [3] -70.2% | [4] -77.7% | [5] -86% | [6] -24.5% | [7] -95.9% | [8] -89% | [9] -72% | [10] -86.4%

CC(C)Cn1cnc2c(NCn3nc(-c4cc(Cl)cc(Cl)c4Cl)n(/N=C/c4ccc(Cl)cc4)c3=S)nc3ccccc3c21
inactive: [1] 91.1% | [2] 91.1% | [3] 90.5% | [4] 108% | [5] 86.6% | [6] 83.6% | [7] 57.2% | [8] 72% | [9] 74.4% | [10] 112%

CCN(CC)CCSc1ncnc2c1cnn2-c1ccc(S(N)(=O)=O)cc1
inactive: [1] 89% | [2] 85.7% | [3] 108% | [4] 107% | [5] 92.9% | [6] 85.7% | [7] 79.1% | [8] 92.7% | [9] 87% | [10] 92.8%

OCCCc1n(Cc2ccc3ccccc3c2)c2ccccc2[n+]1Cc1ccc2ccccc2c1
active: [2] 6.48% | [4] 3.3% | [7] -97.8% | [8] -48.2% | [9] -41.9% | [10] -28%
inactive: [1] 86.4% | [3] 19.8% | [5] 13.6% | [6] 22.9%
